Out of some 360,000 compounds screened, about 25,000 (6.9%) were called active. About 9% were inconclusive and are not listed. The call rests on the fitted dose curve; in most records, active means well fitted inhibition curve with a large enough effect; inconclusive means small, poorly fitted or top-dose-only effect; inactive means flat fitted curve, though single readings scatter. The list comes from a sample in which actives are over-represented; it also holds similar structures and randomly drawn compounds. Where a call stands in place of a potency, no number is given.
Potency means the concentration at half of the fitted maximal effect.

Sequence of Luciferin 4-monooxygenase (Photinus pyralis) (P08659 whole entry, looked up): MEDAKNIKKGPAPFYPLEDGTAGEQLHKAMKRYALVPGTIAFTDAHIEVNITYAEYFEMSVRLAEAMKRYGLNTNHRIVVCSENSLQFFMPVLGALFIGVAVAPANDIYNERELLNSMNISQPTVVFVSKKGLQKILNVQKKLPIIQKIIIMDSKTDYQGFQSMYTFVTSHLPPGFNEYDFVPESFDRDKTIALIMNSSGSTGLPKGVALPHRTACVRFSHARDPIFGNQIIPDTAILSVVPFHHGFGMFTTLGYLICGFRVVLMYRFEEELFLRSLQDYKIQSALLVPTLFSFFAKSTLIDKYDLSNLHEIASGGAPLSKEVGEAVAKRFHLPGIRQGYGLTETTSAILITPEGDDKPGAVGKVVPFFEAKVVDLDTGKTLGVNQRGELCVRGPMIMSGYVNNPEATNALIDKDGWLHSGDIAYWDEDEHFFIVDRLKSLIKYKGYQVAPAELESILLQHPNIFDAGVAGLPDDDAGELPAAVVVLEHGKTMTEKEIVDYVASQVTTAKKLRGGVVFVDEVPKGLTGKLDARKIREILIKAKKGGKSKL

This assay deals with Luciferin 4-monooxygenase (Photinus pyralis) (UniProt P08659). Nature of the assay: qHTS profiling assay for firefly luciferase inhibitor/activator using purifed enzyme and Km concentrations of substrates (counterscreen for miR-21 project). Further: nearly all actives have a fitted effect of over 55% in size. Conditions: purified FLuc, luminescence inhibition; series mostly up to 57.5 µM. The procedure, abridged:
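Purified P. pyralis luciferase (10nM final) with 10uM D-luciferin and 10uM ATP (Km levels) in 50mM Tris acetate pH 7.5, 10mM Mg acetate, 0.01% Tween-20, 0.05% BSA; qHTS 6-point titration, ~60 µM downward; luminescence read.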
For orientation: qHTS replaces the single test concentration by a dilution series.
`CCN(CC)c1ccc(NC(=O)CN2CCN(CC(=O)Nc3ccc(Cl)cc3)CC2)cc1`: the Potency entry is “inactive”. In the case of `COc1ccc(-n2cnc3cc(C(=O)NC4CCCC4)ccc32)cc1` it was “inactive”. For `O=C1/C(=C/c2cccs2)CCc2ccccc21` the value was 0.757 µM (active); for `CCc1ccc(CN(Cc2ccco2)C(=O)c2ccccc2Cl)cc1`, “inactive”; for `COc1ccc(OCc2ccc(-c3nc4ccccc4c(=O)n3N)o2)cc1`, 12 µM (active). As to `O=C(NNC(=O)C1CCC1)c1ccccc1`, the Potency result was “inactive”. As for `CC1CCCCN1S(=O)(=O)c1ccc(S(=O)(=O)N(CC(=O)Nc2ccccc2)Cc2cccs2)cc1` (stereo not drawn), the Potency result is “inactive”.

On to `COc1ccc(C(=O)COC(=O)c2ccc3ccccc3n2)cc1`, for which the Potency is 21.3 µM (active). Take `Cn1c(=O)c2c(-c3cccc(Br)c3)c(C#N)c(N)nc2n(C)c1=O`: the Potency entry was “inactive”. In the case of `CC1CCN(S(=O)(=O)c2ccc3c(c2)N(CC(=O)NCc2ccccc2Cl)C(=O)CO3)CC1` it was “inactive”; in that of `CSc1ccccc1NC(=O)c1cnc2sc(C)cn2c1=O`, 5.36 µM (active); in that of `Cc1cc(C(=O)Nc2ccc(C)c(S(=O)(=O)N3CCOCC3)c2)c2ccccc2n1`, “inactive”.

Turning to `COc1ccc(C2=CC(c3cccc(OC)c3)n3nnnc3N2)cc1` (stereo not drawn), the Potency entry was “inactive”.

Regarding `CC(=O)C1(C)N(O)C(C)(C)C(c2cccs2)=[N+]1[O-]` (stereo not drawn), the Potency was 0.301 µM (active).

As for `COC(=O)Cc1ccc(OCC(=O)NC2CCCC2)cc1`, the Potency result is “inactive”. For `CC(=O)C1C(c2ccc(Cl)cc2)c2c(n[nH]c2C)CC1(C)O` (stereo not drawn) the value was “inactive”; for `O=C(NNC(=O)c1cccnc1)Nc1ccccc1`, “inactive”; for `CC(Sc1nc(-c2ccccc2)cc(C(F)(F)F)n1)C(=O)Nc1ccc2c(c1)OCO2` (stereo not drawn), “inactive”.

As for `CCCC(=O)Nc1cccc(NC(=S)NC(=O)C(C)Oc2ccc(Cl)cc2Cl)c1` (stereo not drawn), the Potency entry was “inactive”.

For `COc1ccc(CNC(=O)C(C)n2nc(C)c3c(C)n(-c4ccccc4)nc3c2=O)c(OC)c1` (stereo not drawn), the Potency entry was “inactive”. For the compound `O=C(/C=C/c1ccc2c(c1)OCCO2)c1ccc(O)cc1`, the Potency was 1.35 µM (active).

With `COC(=O)c1ccccc1NC(=O)C(Cc1ccccc1)N1Cc2ccccc2C1=O` (stereo not drawn), the Potency result is “inactive”. Turning to `O=C(CN1C(=O)S/C(=C\c2ccccc2Cl)C1=O)NC1C=CS(=O)(=O)C1` (stereo not drawn), the Potency result is “inactive”.

Consider `Cc1sc2ncnc(Sc3nc4ccccc4s3)c2c1C`, for which the Potency result is “inactive”. With `Cc1ccc(F)cc1S(=O)(=O)N1CCC(c2nc3ccccc3s2)CC1`, the Potency result is “inactive”. On to `CCOc1ccc(CC(=O)Nc2ccc(S(=O)(=O)Nc3cc(C)on3)cc2)cc1OCC`, for which the Potency entry was “inactive”. In the case of `O=C(/C=C/c1cnc2ccccc2n1)NC1CCCCCC1` it was 13.5 µM (active); in that of `COc1cc(/C=N/NC(=O)CNC(=O)c2ccncc2)ccc1OC(C)=O`, “inactive”.

The values are drawn from PubChem BioAssay AID588342 (National Center for Advancing Translational Sciences (NCATS), 2011).
